Assay outcomes deposited in PubChem BioAssay by National Center for Advancing Translational Sciences (NCATS).
Most compounds without a hit are left out; they make up all but 19% or so of the library.
HT1080NT lethal – qHTS for induction of synthetic lethality in tumor cells producing 2HG: qHTS for the HT-1080-NT fibrosarcoma cell line | HT-1080-NT fibrosarcoma viability, CellTiter-Glo ATP luminescence, 48 h | Potency, µM (doses to about 46.1 µM), actives largely listed as cytotoxic | 1.6% of 360,000 active | AID 686970, 2013;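 further: NT is the 2HG producing partner of a matched IDH1 knockdown line; nearly all actives have a fitted effect of over 55% in size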
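Read-out is CellTiter-Glo luminescence after 10 minutes at room temperature, following 48 hours' compound treatment of HT-1080-NT cells (750 cells/well, RPMI, 5% FBS, 37 degrees C).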
HT1080 IDH1KD tx – qHTS for induction of synthetic lethality in tumor cells producing 2HG: qHTS for the HT-1080-IDH1KD cell line; HT-1080 IDH1 knockdown viability, ATP luminescence, 48 h; Potency, µM (highest dose often 46.1 µM), usual class: cytotoxic; 2% of 360,000 active; AID 686971, 2013
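HT-1080-IDH1KD cells (IDH1 knocked down), 750/well in RPMI with 5% FBS, treated with compound 48 h at 37 degrees C. Viability by CellTiter-Glo luminescence, normalised to DMSO and no-cell wells; concentration-response curves classed.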
DT40 TDP1 no CPT – qHTS for Inhibitors of human tyrosyl-DNA phosphodiesterase 1 (TDP1): qHTS in cells in absence of CPT; DT40 Tdp1-/- hTDP1 cells, no CPT, ATP luminescence, 48 h; Potency, µM (highest dose often 46.2 µM), actives largely listed as inhibitors; 15% of 420,000 active; AID 686978, 2013; further: nearly all actives have a fitted effect of over 55% in size
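Stably hTDP1-transfected Tdp1-null chicken DT40 cells were treated with library compounds minus camptothecin and grown for at least 48 hr at 37 °C, after which cellular ATP was quantified by luminescence.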
IL-1B inflam inh – qHTS for Inhibitors of Inflammasome Signaling: IL-1-beta AlphaLISA Primary Screen; THP-1 LPS/ATP IL-1B secretion, AlphaLISA, 16 h; hits give low values; activity change, % at 57.5 µM; 4.7% of 360,000 active; in the data active means activity change below about -50%; inconclusive means mostly about -30% to -49%
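THP-1 cells pretreated 1 hr with compounds (up to 57.5 uM final), then stimulated with LPS (250 ng/mL final) plus ATP (1.25 mM final); secreted IL-1B measured by AlphaLISA after 16 hr, decreased signal indicating inhibition.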
DT40 TDP1 CPT – qHTS for Inhibitors of human tyrosyl-DNA phosphodiesterase 1 (TDP1): qHTS in cells in presence of CPT | Potency, µM (top dose mostly 46.2 µM), most hits filed as inhibitors | chicken DT40 Tdp1-/-;hTDP1 cells + 20 nM CPT, ATP luminescence, 48 h | 12% of 420,000 active; further: nearly all actives have a fitted effect of over 55% in size
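Cell growth measured by CellTiter-Glo luminescence after a minimum 48 h, 37 C compound exposure with 20 nM CPT in Tdp1-knockout DT40 cells stably expressing hTDP1, seeded 400/well; qHTS titration format.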
A number is an active result. Unless noted, the call rests on the fitted dose curve; in most records, active means well fitted curve in the direction sought with a large enough effect; inconclusive means small, poorly fitted or top-dose-only effect, or another doubt; inactive means no such curve, though single readings can be large; an effect the other way counts as inactive or inconclusive.

For COc1cc2c(NC3CCN(C)CC3)nc(N3CCCCC3)nc2cc1OCCCN(C)C the results were DT40 TDP1 no CPT 10µM and DT40 TDP1 CPT 3.98µM.
`Cc1cc(C)nc(/N=C(\N)Nc2ccc(OCc3ccccc3)cc2)n1` gave HT1080NT lethal 18.4µM, HT1080 IDH1KD tx inconclusive, DT40 TDP1 no CPT 11.6µM, IL-1B inflam inh -93.4 and DT40 TDP1 CPT 11.6µM.
Screening Cc1ccsc1/C=C/C1=Cc2c(sc(NC(=O)CSc3n[nH]c(N)n3)c2C#N)C(C)(C)C1 returned HT1080NT lethal 22.4µM, HT1080 IDH1KD tx 12.6µM, DT40 TDP1 no CPT 14.6µM, IL-1B inflam inh -63.1 and DT40 TDP1 CPT 23.1µM.
COc1ccc(-c2nc(CCl)cs2)cc1 was read as HT1080NT lethal inactive, HT1080 IDH1KD tx inactive, DT40 TDP1 no CPT 5.8µM, IL-1B inflam inh inactive and DT40 TDP1 CPT 8.2µM.
Screening Cc1cc(C)c(NC(=O)CS(=O)CC(=O)Nc2ccc(N3CCOCC3)cc2)c(C)c1 (centres undefined) returned HT1080NT lethal inactive, HT1080 IDH1KD tx inactive, DT40 TDP1 no CPT inactive, IL-1B inflam inh inactive and DT40 TDP1 CPT inactive.
`CCOC(=O)N1CCN(S(=O)(=O)c2ccc(C)cc2)C1c1ccc(OC)cc1` (centres undefined) gave HT1080NT lethal inactive, HT1080 IDH1KD tx inactive, DT40 TDP1 no CPT inconclusive, IL-1B inflam inh inactive and DT40 TDP1 CPT inconclusive.
For CC1(C(=O)NS(=O)(=O)Cc2cccc(Cl)c2)CCN1C(=O)Cc1cccs1 (centres undefined) the results were HT1080NT lethal inactive, HT1080 IDH1KD tx inactive, DT40 TDP1 no CPT inactive, IL-1B inflam inh inactive and DT40 TDP1 CPT inactive.
`Cc1c(Cc2ccccc2)[n+](=O)c2ccccc2n1[O-]` gave HT1080NT lethal inactive, HT1080 IDH1KD tx inactive, DT40 TDP1 no CPT inactive, IL-1B inflam inh inactive and DT40 TDP1 CPT inactive.
`CCc1nc2ccc(C(=O)NCCNC(C)=O)cn2c1N(C)Cc1ccc(OC)cc1` gave HT1080NT lethal inactive, HT1080 IDH1KD tx inactive, DT40 TDP1 no CPT inactive, IL-1B inflam inh inactive and DT40 TDP1 CPT inactive.
CCC(=O)N1CCc2cc(Br)cc(S(=O)(=O)N3CCCC(C(=O)Nc4ccc(CC)cc4)C3)c21 (centres undefined) was read as DT40 TDP1 no CPT inconclusive and DT40 TDP1 CPT inactive.
For N#Cc1c(N)[nH]c(=S)c(C#N)c1-c1ccccc1 the results were HT1080NT lethal inconclusive, HT1080 IDH1KD tx inconclusive, DT40 TDP1 no CPT inconclusive, IL-1B inflam inh inactive and DT40 TDP1 CPT 21µM.
CC1Cc2ccccc2N1c1ncnc2nc[nH]c12 (centres undefined) was read as HT1080NT lethal inactive, HT1080 IDH1KD tx inactive, DT40 TDP1 no CPT 23µM, IL-1B inflam inh inactive and DT40 TDP1 CPT inconclusive.
Screening CCc1ccc2[nH]c(=O)c(CN(Cc3ccc4c(c3)OCO4)Cc3nnnn3C3CCCC3)cc2c1 returned HT1080NT lethal inconclusive, HT1080 IDH1KD tx inconclusive, DT40 TDP1 no CPT inconclusive, IL-1B inflam inh -66.0 and DT40 TDP1 CPT 18.4µM.
Screening CCOC(=O)c1cc(OC(=O)Cc2ccc(OC)c(S(=O)(=O)N3CCOCC3)c2)cc(C(=O)OCC)c1 returned HT1080NT lethal inactive, HT1080 IDH1KD tx inactive, DT40 TDP1 no CPT inactive, IL-1B inflam inh inactive and DT40 TDP1 CPT inactive.
For CCOc1ccc(N2C(=O)C3=C(C(c4ccc(Cl)cc4)=NCCN3)C2c2cccnc2)cc1 (centres undefined) the results were HT1080NT lethal inconclusive, HT1080 IDH1KD tx 15µM, DT40 TDP1 no CPT inconclusive, IL-1B inflam inh inactive and DT40 TDP1 CPT inconclusive.
`c1ccc(-c2csc3ncnc(NCc4ccccn4)c23)cc1` gave HT1080NT lethal inactive, HT1080 IDH1KD tx inactive, DT40 TDP1 no CPT 9.2µM, IL-1B inflam inh inactive and DT40 TDP1 CPT 12µM.
For COc1ccc(CNC(=O)c2ccc3c(c2)N(Cc2ccccc2)C(=O)c2ccccc2S3(=O)=O)cc1 the results were DT40 TDP1 no CPT inactive and DT40 TDP1 CPT inconclusive.
COC(=O)c1cc(O)cc(OC)c1Oc1cc(C)cc(O)c1C(=O)O was read as HT1080NT lethal 23.1µM, HT1080 IDH1KD tx inconclusive, DT40 TDP1 no CPT 1.03µM, IL-1B inflam inh inconclusive and DT40 TDP1 CPT 1.16µM.
For Cc1ccc(NC(=O)CC(C)c2ccccc2)cc1S(=O)(=O)N1CCOCC1 (centres undefined) the results were HT1080NT lethal inactive, HT1080 IDH1KD tx inactive, DT40 TDP1 no CPT inconclusive, IL-1B inflam inh inactive and DT40 TDP1 CPT inconclusive.
`O=C(Cc1cccs1)N/N=C/C(Br)=C/c1ccccc1` gave HT1080NT lethal inconclusive, HT1080 IDH1KD tx inconclusive, DT40 TDP1 no CPT inconclusive, IL-1B inflam inh inactive and DT40 TDP1 CPT inconclusive.
Screening COc1cccc(C(=O)N2CCN(c3nc4cc(C)cc(C)c4cc3C#N)CC2)c1 returned HT1080NT lethal inactive, HT1080 IDH1KD tx inactive, DT40 TDP1 no CPT 16µM, IL-1B inflam inh inactive and DT40 TDP1 CPT 23µM.
CC(C)(C)c1ccc(C(=O)N2CCC2(C)C(=O)NCc2cccs2)cc1 (centres undefined) was read as HT1080NT lethal inconclusive, HT1080 IDH1KD tx inconclusive, DT40 TDP1 no CPT 0.65µM, IL-1B inflam inh inactive and DT40 TDP1 CPT 6.5µM.
